Experimental data taken from PubChem BioAssay (NCI).
About 83,000 compounds went through this panel and 20% of them were active in at least one assay; those are over-represented in the sample as a whole.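 Values shown are percent growth following 48 h exposure of cells in 96-well plates to a single concentration of compound; below 10 was considered active.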 The source made the active and inactive calls.

Assays:
Assay in all cases: NCI-60 one-dose screen, 48 h (100 = growth as untreated, 0 = no growth, -100 = all killed)
Details in all cases: 10 µM unless noted
[1] = tested on: NCI-H23 lung
[2] = tested on: NCI-H226 lung
[3] = tested on: NCI-H322M lung
[4] = tested on: HOP-62 NSCLC
[5] = tested on: NCI-H460 lung
[6] = tested on: NCI-H522 lung
[7] = tested on: A549/ATCC NSCLC
[8] = tested on: 786-0 renal
[9] = tested on: COLO 205 colon
[10] = tested on: DU-145 prostate
[11] = tested on: K-562 leukemia
[12] = tested on: MALME-3M melanoma
[13] = tested on: MDA-MB-231 breast
[14] = tested on: RXF 393 renal
[15] = tested on: SF-268 CNS
[16] = tested on: SF-295 CNS
[17] = tested on: SF-539 CNS
[18] = tested on: UACC-257 melanoma
[19] = tested on: M14 melanoma

Measured: growth

Clc1ccc(N/N=c2/oc3ccccc3cc2-c2cc3ccccc3[nH]2)cc1
inactive: [1] 64.4% | [2] 77.7% | [3] 78.6% | [4] 75.9% | [5] 85.2% | [6] 77.1% | [7] 76.2% | [8] 87.7% | [9] 95.8% | [10] 88.6% | [11] 67% | [12] 55.3% | [13] 67.1% | [14] 76% | [15] 85.1% | [16] 71% | [17] 87.3% | [18] 84.1% | [19] 66.5%

O=C(Nc1nc2ccc([N+](=O)[O-])cc2s1)Nc1ccccc1Cl
active: [1] 9.48% | [6] 0.0093%
inactive: [2] 30.7% | [3] 52.2% | [4] 28.2% | [5] 20.1% | [7] 30.2% | [8] 48.5% | [9] 39.8% | [10] 40.2% | [11] 20.6% | [12] 12.1% | [13] 47.5% | [14] 49.2% | [15] 41.7% | [16] 48.5% | [17] 54.7% | [18] 23.2% | [19] 45.1%

CC(C)c1ccc(NCc2cn(-c3ccc(C(=O)O)cc3)nc2-c2cc(C(F)(F)F)cc(C(F)(F)F)c2)cc1
inactive: [1] 83.2% | [2] 85.8% | [3] 85.1% | [4] 94.9% | [5] 83% | [6] 85% | [7] 79.8% | [8] 90.7% | [9] 96.5% | [10] 89.6% | [11] 79.8% | [12] 71% | [13] 91.8% | [14] 97.2% | [15] 88.1% | [16] 98.5% | [17] 83.6% | [18] 94.9% | [19] 86%

O=S(=O)(NC1c2ccccc2C[C@H]1O)c1ccc(Cl)cc1Cl (stereo partly specified)
inactive: [1] 92.3% | [2] 93.6% | [3] 94.6% | [4] 103% | [5] 101% | [6] 98.3% | [7] 93.5% | [8] 102% | [9] 114% | [10] 114% | [11] 95.2% | [12] 93.6% | [13] 99.5% | [14] 107% | [15] 96.7% | [16] 108% | [17] 101% | [18] 102% | [19] 92.3%

COCCNc1ccc2ncc(C#Cc3cncc(C(=O)Nc4ccc(CN5CCN(C)CC5)c(C(F)(F)F)c4)c3)n2n1
active: [1] -49.6% | [2] -45.9% | [3] -23% | [4] -48.3% | [5] -82.5% | [6] -76.3% | [7] 3.12% | [8] -64.1% | [9] -83.1% | [10] -32.4% | [11] 1.22% | [12] -69.7% | [13] -15% | [14] -84.3% | [15] -55% | [16] -13.9% | [17] -77% | [18] -46.4% | [19] -86.2%

Cc1cc(C)c2sc(=O)n(Cc3nnc(SCCC(=O)O)o3)c2n1
inactive: [1] 101% | [2] 94.5% | [3] 98% | [4] 98.2% | [5] 105% | [6] 100% | [7] 104% | [8] 104% | [9] 124% | [10] 108% | [11] 94.2% | [12] 99.2% | [13] 97.5% | [14] 89.2% | [15] 99.2% | [16] 101% | [17] 98.8% | [18] 101% | [19] 104%

O=C(Cn1c(-c2ccccc2)nc2cc(Cl)c(Cl)cc21)N=Nc1c(O)[nH]c2ccc(Cl)cc12
inactive: [1] 68.7% | [2] 37.3% | [3] 94.6% | [4] 86.5% | [5] 65.8% | [6] 72.1% | [7] 73.8% | [8] 96.2% | [9] 66.6% | [10] 75.7% | [11] 63.2% | [12] 81.6% | [13] 85% | [15] 104% | [16] 77.7% | [17] 79.4% | [18] 84.4% | [19] 60.7%
active: [14] -5.08%

COC(=O)c1[nH]nc2c1C1(C(=O)c3cccc4cccc1c34)C(C#N)=C(N)O2 (stereo unspecified)
inactive: [1] 95% | [2] 91.8% | [3] 94.1% | [4] 97.5% | [5] 105% | [6] 100% | [7] 98.2% | [8] 99.5% | [9] 110% | [10] 104% | [11] 91.2% | [12] 103% | [13] 91.4% | [14] 93.5% | [15] 84.1% | [16] 104% | [17] 101% | [18] 103% | [19] 108%

CCCn1cnc2c(c1=N)C(c1ccc(OC)cc1)c1sc3c(C)cccc3c1O2 (stereo unspecified)
inactive: [1] 23.1% | [2] 63.8% | [3] 45.3% | [4] 43.6% | [7] 29.2% | [8] 31.1% | [10] 19.1% | [11] 13% | [12] 57.8% | [13] 27.4% | [15] 39% | [18] 86.7%
active: [5] 6.21% | [6] -3.75% | [9] 7.69% | [14] -5.55% | [16] -6.82% | [17] -21.6% | [19] 2.53%

COc1ccc(/C=C/C(=O)c2cccc(NC(=O)CSc3nc4ccccc4c(=O)n3-c3ccccc3)c2)cc1OC
inactive: [1] 106% | [2] 93.2% | [3] 105% | [4] 111% | [5] 100% | [6] 96.9% | [7] 91.5% | [8] 103% | [9] 123% | [10] 105% | [11] 89.9% | [12] 107% | [13] 97.3% | [14] 97.7% | [15] 94.6% | [16] 103% | [17] 101% | [18] 110% | [19] 102%

COc1cc(OC)c(S(N)(=O)=O)cc1C(=O)/C=C/c1ccc(Cl)cc1
active: [1] 6.85% | [2] -26% | [4] 9.71% | [5] -11.2% | [6] -6.47% | [7] 6.83% | [9] -30% | [10] 5.02% | [11] 7.15% | [14] -40.4% | [15] 6.79% | [16] 1.14% | [17] 0.148%
inactive: [3] 16.3% | [8] 13.8% | [12] 61.4% | [13] 11.5% | [18] 73.6% | [19] 19.9%

Cc1ccc2c(c1)C(=O)/C(=C/c1cccc(F)c1)S2
inactive: [1] 101% | [2] 88.5% | [3] 98.2% | [4] 109% | [5] 105% | [6] 93.2% | [7] 107% | [8] 103% | [9] 112% | [10] 111% | [11] 90.7% | [12] 97.9% | [13] 99.8% | [14] 96.6% | [15] 101% | [16] 105% | [17] 100% | [18] 103% | [19] 109%

Nc1nc(-c2cccc([N+](=O)[O-])c2)c(N=Nc2ccc(Br)cc2)s1
inactive: [11] 16.6% | [15] 26.2%
active: [1] -65% | [2] -39.2% | [3] -25.4% | [4] -68.1% | [5] -61% | [6] -48.6% | [7] -20.3% | [8] -96.4% | [9] -2.36% | [10] -41.2% | [12] -62% | [13] -46.6% | [14] -92.3% | [16] -65.4% | [17] -98% | [18] 0.3% | [19] -75.4%

CN(C)CCN(C)c1ccc2ncc(C#Cc3cncc(C(=O)Nc4ccc(CN5CCN(C)CC5)c(C(F)(F)F)c4)c3)n2n1
inactive: [2] 64.3% | [3] 89% | [4] 33.6% | [6] 97% | [8] 90.9% | [9] 25.1% | [12] 61.9% | [15] 64.6% | [16] 83.8% | [18] 107%
active: [1] -66.4% | [5] -76% | [7] -40.5% | [10] -59.2% | [11] 3.58% | [13] -53.4% | [14] -90.1% | [17] -9.03% | [19] -80.8%
